Measured values taken from article PMC4336329 (PLoS ONE, 2015).
The campaign covered roughly 310,000 compounds. About 14,000 (4.5%) showed an effect of 50% or more. The effect is printed as a negative number. This excerpt belongs to a sample that is enriched for strong results.

Target: human ether-à-go-go-related gene (hERG) potassium channel (human, UniProt Q12809)
Assay: primary screen, population patch clamp on CHO cells stably expressing hERG; higher = less effect of the substance
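Further: peak tail current of the secondary pulse compared with the same well before compound.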

Chain of human ether-à-go-go-related gene (hERG) potassium channel (Q12809 whole entry, looked up): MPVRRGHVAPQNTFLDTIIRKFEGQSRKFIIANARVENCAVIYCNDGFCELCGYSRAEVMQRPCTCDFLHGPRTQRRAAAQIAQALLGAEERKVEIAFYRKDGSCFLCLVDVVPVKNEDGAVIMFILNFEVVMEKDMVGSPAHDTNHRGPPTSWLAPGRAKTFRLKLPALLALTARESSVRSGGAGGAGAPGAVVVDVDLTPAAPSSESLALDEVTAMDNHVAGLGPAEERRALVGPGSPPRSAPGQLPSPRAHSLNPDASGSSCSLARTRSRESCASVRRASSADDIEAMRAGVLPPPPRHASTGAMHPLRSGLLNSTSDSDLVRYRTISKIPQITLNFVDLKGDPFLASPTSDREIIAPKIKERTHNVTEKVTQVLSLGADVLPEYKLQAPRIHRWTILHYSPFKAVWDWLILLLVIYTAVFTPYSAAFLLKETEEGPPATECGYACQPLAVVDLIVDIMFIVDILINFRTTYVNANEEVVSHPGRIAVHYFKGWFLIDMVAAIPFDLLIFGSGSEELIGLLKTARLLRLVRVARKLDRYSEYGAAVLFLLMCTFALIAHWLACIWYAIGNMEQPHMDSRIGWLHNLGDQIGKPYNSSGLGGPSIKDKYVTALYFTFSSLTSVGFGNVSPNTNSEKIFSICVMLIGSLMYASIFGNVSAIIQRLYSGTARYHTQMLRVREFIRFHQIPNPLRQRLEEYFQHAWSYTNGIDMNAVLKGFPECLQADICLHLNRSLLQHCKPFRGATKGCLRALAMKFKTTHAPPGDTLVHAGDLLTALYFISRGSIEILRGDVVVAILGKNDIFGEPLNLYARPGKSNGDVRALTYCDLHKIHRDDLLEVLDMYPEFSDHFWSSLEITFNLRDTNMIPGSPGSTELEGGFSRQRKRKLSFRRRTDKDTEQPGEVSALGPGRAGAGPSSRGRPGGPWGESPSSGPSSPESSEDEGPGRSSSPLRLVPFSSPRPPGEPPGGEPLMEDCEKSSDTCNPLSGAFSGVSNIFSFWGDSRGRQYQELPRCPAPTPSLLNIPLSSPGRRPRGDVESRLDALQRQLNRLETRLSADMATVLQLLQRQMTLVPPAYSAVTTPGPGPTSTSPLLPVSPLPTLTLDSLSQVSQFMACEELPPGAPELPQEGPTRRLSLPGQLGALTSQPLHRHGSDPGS

Compound	hERG current change (%, negative = inhibition) at 10uM
CS(=O)(=O)c1ccccc1C(=O)NC1CCCc2ccccc21 (centres unmarked)	66.1%
O=C(CSc1nc2ccccc2n1CC(=O)N1CCCC1)N1CCN(C(=O)c2ccco2)CC1	-0.921%
CCOC(=O)c1[nH]ncc1CN1CCCC(C(=O)c2cc(Cl)ccc2OC)C1 (centres unmarked)	-71.1%
CCOc1ccc(-c2nnn(CC(=O)N3CCCC3)n2)cc1OCC	13.8%
Cc1ccc(C(=O)N[C@@H](C)CN2C3=NC[C@H](Cc4ccccc4)N3C[C@H]2Cc2ccc(O)cc2)cc1Br	-82.5%
O=C(Cc1cccs1)NCCN1CCOCC1	3.99%
Cc1c(NC(=O)CN2CCC(C(N)=O)CC2)cccc1[N+](=O)[O-]	26.4%
CCC(C)(C)NC(=O)Cn1c(-c2ccc(C)cc2)noc1=O	13.5%
CC(NS(=O)(=O)c1ccc(NC(=O)N2CCCCC2)cc1)c1ccccc1 (centres unmarked)	3.56%
NC(=O)c1ccccc1NC(=O)c1cc(S(=O)(=O)N2CCCCC2)ccc1N1CCOCC1	-73.9%
CC(C)N1CCN(Cc2ccc(Sc3nncn3C)o2)CC1CCO (centres unmarked)	22.9%
O=C1NC(=O)[C@]2(Cc3ccccc3N3CCN(c4ccccc4)CC32)C(=O)N1c1ccccc1 (some centres unmarked)	-7.93%
Cc1ccc(NC(=O)c2ccc(OCC3CCCO3)cc2)c(C)c1 (centres unmarked)	-9.65%
Cn1c(=O)[nH]c(=O)c2c1nc(N1CCCCCC1)n2CCCSc1nc2ccccc2o1	-38.3%
CN1CCC(OC(=O)c2cc3cc(Cl)cc(Cl)c3oc2=O)CC1	-17.8%
O=C(CN1C(=O)NC2(CCCCCC2)C1=O)Nc1ccc(S(=O)(=O)N2CCOCC2)cc1	9.75%
COc1ccc2nc(C)cc(NCc3cccc(C(F)(F)F)c3)c2c1	-31.7%
O=C(NCCc1ccccc1)C1CCN(S(=O)(=O)c2ccc(-n3cnnn3)cc2)CC1	-66.3%
COc1ccc(C2(O)CN(c3ccccc3)C3=[N+]2CCS3)cc1OC.[Br-] (centres unmarked)	1.7%
COc1ccc(CNCC(O)COCc2cccs2)cc1 (centres unmarked)	-60.8%
CC(C)C1N=C2c3ccccc3N=C(SCc3cc(=O)n4cc(Cl)ccc4n3)N2C1=O (centres unmarked)	-67%
O=C(NCCCN1CCCC1=O)c1cccc(C(F)(F)F)c1	-3%

Compound	hERG current change (%, negative = inhibition) at 10uM
CCNS(=O)(=O)c1ccc(NC(=O)Nc2cccc(OC)c2)cc1	8.01%
CCOC(=O)C1CCCN(C(=O)/C=C/c2ccc(OC)cc2)C1 (centres unmarked)	-23.6%
Cl.OC(CN1CCOCC1)CN(c1ccccc1)c1ccccc1 (centres unmarked)	-28.5%
CCOC(=O)C1CSC(CC(=O)Nc2ccc(Cl)c(Cl)c2)C(=O)N1 (centres unmarked)	-24.2%
CC1(C)Cc2c(sc3nc4n(-c5ccccc5)c(=O)c(CCC(=O)O)nn4c(=O)c23)CO1	12.9%
O=C(NC(=S)Nc1ccccn1)c1ccc([N+](=O)[O-])cc1	-11.9%
Cn1c(-c2ccc3c(c2)OCO3)cnc1NCc1ccccc1.O=C(O)C(=O)O	-60%
COc1ccc(NC(=O)c2cc3ccc(O)cc3o/c2=N\O)cc1	2.99%
CS(=O)(=O)c1ccc(N2CCOCC2)c(S(C)(=O)=O)c1	-5.39%
Cc1ccc(/C=C/C(=O)N2CCN(c3ccc(F)cc3)CC2)o1	-15.8%
CC(=O)Nc1sc(C)c(C)c1C(=O)OCC(=O)Nc1ccccc1	5.91%
O=C(CCC(=O)N1CCOc2ccccc21)NCCCc1ccccc1	-17.5%
CC(C)CC(COCc1ccc(Cl)cc1)N1CCN(C(=O)c2ccc(C(F)(F)F)cc2)CCC1=O (centres unmarked)	-44.5%
O=C(CSc1nc2nccnc2c(=O)n1Cc1cccs1)Nc1ccccc1F	-69.1%
Cc1ccc(-c2nc3ccccn3c2NCc2ccc3c(c2)OCO3)cc1	-69.3%
CCOc1ccc2nc(N3CCC(C(=O)N4CCN(c5ncccn5)CC4)CC3)sc2c1	-13.4%
O=C(NCC1CCCO1)C1CCN(C2CCN(C3CCCCCC3)CC2)CC1 (centres unmarked)	28.4%
Cc1ccc(NC(=O)COC(=O)COc2cccc3c2OC(C)(C)C3)cc1C	-13.9%
COc1ccc(N2CCN(CC(O)COc3cc(C)ccc3C)CC2)cc1.Cl (centres unmarked)	-33.8%
O=C(CSc1nncn1-c1cccnc1)Nc1ccccc1C(F)(F)F	4.9%
CCc1cc(C(=O)NNC(=O)CCN2CCN(c3ccccc3)CC2)sc1C	11.8%
COc1cc(/C=C2/N=C(C3CCCCC3)OC2=O)cc(OC)c1OC	-17.5%

Compound	hERG current change (%, negative = inhibition) at 10uM
O=C(NCC1CCCO1)C(c1ccncc1)N(Cc1ccc(F)cc1)C(=O)CN1C(=O)c2ccccc2S1(=O)=O (centres unmarked)	-58.3%
COc1ccc(C(=O)O)cc1S(=O)(=O)NC(C)C12CC3CC(CC(C3)C1)C2 (centres unmarked)	1.27%
CCc1ccc(N(CC(=O)Nc2ccc(NC(C)=O)cc2)S(=O)(=O)c2ccccc2)cc1	10.5%
Cc1ccc(CNc2nc3ccccc3n3nnnc23)cc1	10.6%
CN(NC1OC(=O)c2ccccc21)c1ccc(C(F)(F)F)cc1[N+](=O)[O-] (centres unmarked)	34.2%
COc1ccc(N2CCN(C(=O)C3CCN(C(=O)c4ccc([N+](=O)[O-])cc4)CC3)CC2)cc1	-69%
CCCCOCCCNC(=O)N[C@@H](CCSC)C(=O)OC	16.3%
Cc1ccc[n+](C2C(c3ccc([N+](=O)[O-])cc3)C(C#N)=C([S-])NC2(O)C2CC2)c1 (centres unmarked)	0.00258%
C=C(C)c1cccc(C(C)(C)NC(=O)NC2CCN(Cc3ccccc3)CC2)c1.Cl	-55.5%
COc1ccc(S(=O)(=O)N2CCN(CCOc3ccc(Br)cc3)CC2)cc1OC	-12.8%
O=c1[nH]c(Sc2ccc([N+](=O)[O-])cc2[N+](=O)[O-])nc2ccccc12	9.99%
CC(C)c1cccc(OCCCCN(C)C)c1.O=C(O)C(=O)O	-14.1%
CC(=O)C[C@H]1c2cc(C(F)(F)F)ccc2S(=O)(=O)N1C1CCCC1	-12.1%
CC1(C)CC(=O)C2=C(C1)NC(=O)CC2c1ccc(N(CCC#N)CCC#N)cc1 (centres unmarked)	17.3%
CC(C)CCn1c(=O)c2ccccc2n2c(CN3CCOCC3)nnc12	-11.9%
Cc1cc(C)n2ncc(-c3cccc(Br)c3)c2n1	5.79%
CSc1ccc(S(=O)(=O)N2CCC(C(=O)NC3CC3)CC2)cc1	-7.17%
C/C(=C\c1ccccc1)C(=O)NCCCn1ccnc1	-10.1%
Cc1ccc(C2=NS(=O)(=O)N(C)C(C(=O)Nc3cc(C)n(CC(=O)N4CCCCC4)n3)=C2)cc1	10.3%
Cc1ccccc1OCC(=O)NC(=S)Nc1ccc(N2CCOCC2)c(Cl)c1	15.3%
COc1ccc(-c2cc(C(F)(F)F)n3nc(C(=O)N4CCN5CCCC5C4)cc3n2)cc1OC (centres unmarked)	-64.4%
CCN(CC)CCCN(C(=O)c1ccco1)c1nc(-c2ccc(C)cc2)cs1.Cl	-84.1%

Compound	hERG current change (%, negative = inhibition) at 10uM
CCCCCn1c(N)c(-c2nc3ccccc3s2)c2c([N+](=O)[O-])nn(CC)c(=O)c21	5.78%
CC1CCCCN1C(=O)C1CCN(c2nc(-c3ccccc3)nc3c2CCC3)CC1 (centres unmarked)	-42.4%
COc1ccc(C(=O)N2CCC(C(=O)c3ccc(F)cc3)CC2)cc1	-70.2%
Cn1cc(CN2CCCC(CO)C2)c(-c2ccc(Oc3ccccc3)cc2)n1 (centres unmarked)	-26.2%
CSCC(C)N1CCC(n2nccc2NC(=O)c2ccc3c(c2)OCO3)CC1 (centres unmarked)	-2.95%
CCOC(=O)CSc1nc2cc(C(=O)NCC3CCCO3)ccc2c(=O)n1Cc1ccco1 (centres unmarked)	-39.3%
CC(=O)n1cc([C@@H]2C=C(C(=O)N3CCN(Cc4ccc5c(c4)OCO5)CC3)O[C@H](OCCCCO)C2)c2ccccc21	-50.2%
CC1(C)CC(=O)C2=C(C1)N(CC1CCCO1)C(=O)C2(NC(=O)c1cccnc1)C(F)(F)F (centres unmarked)	9.64%
CN(C)S(=O)(=O)N1CCN(C(=O)N2CCCCC2)CC1	3.64%
Cc1ccccc1NNC(N)=S	5.65%
O=C(NCCCn1ccnc1)/C(=C\c1ccccc1Cl)NC(=O)c1ccccc1	-41.2%
COc1ccccc1OCCNC(=O)c1cc(=O)[nH]c2ccccc12	-4.62%
O=C(Cn1c2c(c(=O)n3ncnc13)CCC2)N/N=C/c1cccs1	0.665%
O=C1c2ccccc2C2NC(=O)C3(CCCCC3)N12 (centres unmarked)	7.54%
COc1ccc(/C=c2/sc3nc(-c4ccccc4)c(-c4ccccc4)n3c2=O)cc1	-13.9%
Cc1ccc(OCC(O)CNC2CCCC2)c(C)c1.Cl (centres unmarked)	7.48%
COc1ccc(C2C3=C(CC(C)(C)CC3=O)Oc3ncn(CCO)c(=N)c32)cc1OC (centres unmarked)	-24.5%
CCN1CCN(c2nnc(-c3ccc(F)cc3)c3ccccc23)CC1	-48.4%
O=C(NCc1ccc2c(c1)OCO2)c1ccc(CN2CCOCC2)cc1	15.3%
COc1ccc(S(=O)(=O)NCCc2cc3ccc(C)c(C)c3[nH]c2=O)cc1	17.2%
